In all, about 33,000 sequences were measured (“E-score (-0.5 to 0.5)”: median about -0.0034, highest 2% from about 0.25 on). The full list was thinned out, with the highest values kept by preference.
Biological target: T1, Yap3 (UniProt P38749)
T1 sequence: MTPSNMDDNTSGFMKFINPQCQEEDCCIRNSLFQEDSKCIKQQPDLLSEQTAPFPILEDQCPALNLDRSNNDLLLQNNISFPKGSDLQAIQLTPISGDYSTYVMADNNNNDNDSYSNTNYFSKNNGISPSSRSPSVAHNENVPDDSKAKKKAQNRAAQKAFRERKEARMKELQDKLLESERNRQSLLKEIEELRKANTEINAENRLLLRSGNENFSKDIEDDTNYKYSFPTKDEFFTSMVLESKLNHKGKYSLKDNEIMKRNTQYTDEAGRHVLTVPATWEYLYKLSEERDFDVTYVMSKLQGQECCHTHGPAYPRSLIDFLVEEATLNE
Test: PBM E-score (8-mer binding enrichment) (E-score (-0.5 to 0.5)); higher = stronger / more preferred TF binding
Details: protein concentration: 100 nM; construct: GST-full length
Experimental: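 Universal 'all 10-mer' protein binding microarrays (Agilent AMADID 015681) probed with GST-tagged S. cerevisiae TFs (full-length or DBD) made by in vitro transcription/translation (PURExpress), about 100-200 nM. Bound TF was detected with fluorescent anti-GST. Each ungapped 8-mer (which stands for itself and its reverse complement) is scored by the PBM enrichment score (E-score), a modified Wilcoxon-Mann-Whitney statistic from -0.5 to +0.5, computed with the Universal PBM Analysis Suite. Scale: above 0.35 generally sequence-specific binding.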

| Sequence | PBM E-score |
| --- | --- |
| GACTCTTA | 0.141 |
| AAAACTAG | 0.021 |
| GATACAAA | 0.162 |
| GACAAAAA | 0.315 |
| AAACATAT | 0.305 |
| CACTGCTA | 0.025 |
| GGAACGAC | -0.133 |
| AAATGCCG | 0.113 |
| TAATGAAA | 0.218 |
| ACTCGCAC | -0.0984 |
| TAACCCGA | -0.0757 |
| CGGATGAA | 0.265 |
| TAAATGAA | 0.117 |
| ATTTAGTC | 0.167 |
| TAAGAACA | 0.326 |
| AATGATAC | 0.264 |
| ACCGCGAA | -0.00285 |
| CAACAGAA | -0.0742 |
| GCTAGGAC | -0.11 |
| GTACTGAA | 0.117 |
| AATAATCT | 0.31 |
| ACAACCAC | 0.0359 |
| AATACACT | 0.259 |
| AATATTAC | 0.31 |
| AATGGAAC | 0.12 |
| GATATACA | 0.187 |

| Sequence | PBM E-score |
| --- | --- |
| ATTGTCCG | 0.216 |
| TAATAGAA | 0.257 |
| CCGATCAG | -0.00295 |
| CTGATCGA | -0.239 |
| AGTATTAA | 0.186 |
| GATGATTA | 0.0319 |
| AGGTAATA | 0.294 |
| AAGCACTT | -0.0376 |
| ATATCAAA | 0.244 |
| GTGAAATA | 0.0605 |
| ATTAATTC | 0.3 |
| CTTCGTTC | 0.0138 |
| GGGCCACC | -0.256 |
| CCTAATAA | 0.146 |
| ATGACGTA | 0.277 |
| AAATGAAA | 0.324 |
| CCTTAGCC | -0.0133 |
| CATTGAAC | 0.07 |
| CGTATAAA | 0.156 |
| CTGGTTGA | -0.256 |
| TATGGCCA | 0.0682 |
| GTAAGCAA | 0.27 |
| ATATCTCA | 0.268 |
| GATTTCCA | 0.0257 |
| AGTTTCGG | 0.0851 |
| GTCCCTTA | 0.179 |

| Sequence | PBM E-score |
| --- | --- |
| AAATATCA | 0.187 |
| ATTTGTAC | 0.0689 |
| CCTACTAC | -0.17 |
| AGAGCTCC | -0.275 |
| CACGCCTA | -0.1 |
| CTACATAA | -0.0287 |
| AGTCATGG | 0.0946 |
| GAATTAGA | 0.136 |
| TAATTGCA | 0.195 |
| GAAGAACA | 0.225 |
| AATCGAAA | 0.0602 |
| AGAAAGAA | 0.0357 |
| ATCCTATA | 0.26 |
| CTAATTAC | 0.253 |
| CTCAAGAC | -0.133 |
| AATCGCTA | -0.00025 |
| AAGTTGCC | -0.0508 |
| ATATTATA | 0.186 |
| TAAAATAA | 0.0792 |
| CCAGTAAG | -0.0333 |
| CATGAGTA | 0.0202 |
| CGATATTA | 0.358 |
| AATTTTAA | 0.212 |
| GATTACAA | 0.154 |
| AGACGTCA | -0.0966 |
| GCGTCTCC | -0.0737 |

| Sequence | PBM E-score |
| --- | --- |
| ATCAATAC | 0.11 |
| AATGGAAG | 0.105 |
| ATTGCAAT | 0.283 |
| CATTTTAG | 0.121 |
| CGCGCTGA | 0.0303 |
| GACCAGAA | -0.00826 |
| AAAAATAC | 0.14 |
| ATTGTTCA | 0.159 |
| AGTATAAA | 0.304 |
| CAACGGTA | -0.108 |
| GTACGTTA | 0.256 |
| CGGTAATA | 0.202 |
| TAAGACAA | 0.187 |
| GCCCACAA | -0.141 |
| ATCACGTA | 0.311 |
| AAGAGCAC | -0.0358 |
| GAACTCTC | -0.0889 |
| CCAATTGA | 0.0344 |
| GTTTAGTA | 0.275 |
| ATAATATC | 0.194 |
| CCTCTGGA | -0.136 |
| AATTTAAG | 0.106 |
| GGCTGCAC | -0.206 |
| AGGCTATC | -0.203 |
| GAGGGGCA | -0.299 |
| AACCATCC | -0.0788 |

| Sequence | PBM E-score |
| --- | --- |
| ATTATATC | 0.16 |
| ACAAGTAA | 0.0548 |
| AGAACTGC | -0.131 |
| AATATGTG | 0.273 |
| CGTAGATC | 0.0115 |
| AAAAATAA | 0.25 |
| ATCACGTG | 0.0436 |
| AAAGAGGC | -0.0407 |
| CTATTCTC | 0.134 |
| ATACGTAT | 0.296 |
| AATTATGG | 0.238 |
| GATAATCA | 0.221 |
| ATGCATTC | 0.0938 |
| AGCGCACG | -0.0432 |
| ACGGTTGC | -0.0961 |
| AATAGTTC | 0.156 |
| CAGTTAGG | 0.149 |
| CAAATGGA | -0.0854 |
| GGGATTAC | 0.00382 |
| CCGAGAGG | -0.18 |
| GCTAATAC | 0.176 |
| AGAATGCG | 0.0426 |
| ACAAGAAA | 0.268 |
| TCAACTGA | 0.0958 |
| CCACCCAA | -0.0309 |
| AACGGATT | 0.233 |

| Sequence | PBM E-score |
| --- | --- |
| AATCAATT | 0.256 |
| ACCTAAAC | 0.122 |
| AAAATTAT | 0.257 |
| ATTTGTCA | 0.313 |
| ACTTATTA | 0.263 |
| AATGTATG | 0.0768 |
| CCAGCAAA | 0.0803 |
| AACAATAT | 0.329 |
| GTTAAATA | 0.178 |
| ATCTGCCG | 0.101 |
| CGTTCTGA | -0.106 |
| AATACGTA | 0.296 |
| AATTACTG | 0.218 |
| CAGGAAGC | 0.00172 |
| ATCTATAA | 0.0384 |
| GCTCCAGC | -0.037 |
| ATGCATTA | 0.333 |
| ATTGCTCA | -0.00161 |
| CCGCCACC | -0.155 |
| ATTATAAG | 0.0886 |
| CCAAAATA | 0.211 |
| CGGAGCAG | -0.191 |
| AAACATAG | -0.0382 |
| GCATTTTA | 0.227 |
| CAACGGAA | 0.15 |
| CATATTAG | 0.184 |

| Sequence | PBM E-score |
| --- | --- |
| TACGCTGA | 0.156 |
| ATTATCGC | 0.304 |
| AGCCCGCA | -0.123 |
| ATCATATC | 0.193 |
| CTATATTC | 0.151 |
| AATTAATG | 0.29 |
| CCGCGGCA | 0.135 |
| CTTGTCCA | -0.0307 |
| AACAAAGT | 0.221 |
| CCAATTTA | 0.258 |
| CCCTGGCC | -0.333 |
| CACCTGGG | -0.178 |
| AAAATAAC | 0.0743 |
| AATTCGCG | 0.0991 |
| TTACCTAA | 0.281 |
| CCGATTTA | 0.107 |
| TTATTAAA | 0.34 |
| ATTAAATC | 0.211 |
| AATTACAA | 0.151 |
| CATATGAA | 0.132 |

Source: the supplement of paper PMC3334620
